# Screen size: about 310,000 compounds; about 17,000 (5.5%) were called active. About 11% were inconclusive and are not listed. The list comes from a sample in which actives are over-represented; it also holds similar structures and randomly drawn compounds. Values without a mark were called inactive. Calls follow the shape of the dose curve; as a rule, active = well fitted inhibition curve with a large enough effect; inconclusive = small, poorly fitted or top-dose-only effect, or effect the other way; inactive = no such curve, though single readings can be large or run the other way.
# Biological target: Nuclear receptor ROR-gamma (Mus musculus) (UniProt P51450)
# Sequence (P51450 whole entry, looked up): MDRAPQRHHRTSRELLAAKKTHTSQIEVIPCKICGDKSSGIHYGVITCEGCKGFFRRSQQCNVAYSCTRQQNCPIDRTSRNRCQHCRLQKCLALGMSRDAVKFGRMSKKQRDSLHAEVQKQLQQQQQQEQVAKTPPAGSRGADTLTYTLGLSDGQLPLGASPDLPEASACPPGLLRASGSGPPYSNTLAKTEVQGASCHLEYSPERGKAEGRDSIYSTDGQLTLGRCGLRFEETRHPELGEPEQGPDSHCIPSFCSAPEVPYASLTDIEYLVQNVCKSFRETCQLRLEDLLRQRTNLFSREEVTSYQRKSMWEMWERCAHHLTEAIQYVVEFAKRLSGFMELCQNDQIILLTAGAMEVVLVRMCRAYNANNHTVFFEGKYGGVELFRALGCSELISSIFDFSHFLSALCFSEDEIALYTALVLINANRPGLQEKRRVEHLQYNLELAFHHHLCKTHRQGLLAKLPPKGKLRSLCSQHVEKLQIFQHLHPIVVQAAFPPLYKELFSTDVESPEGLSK
# Assay: qHTS for inhibitors of ROR gamma transcriptional activity; also: nearly all actives have a fitted effect of over 60% in size
# Conditions: Drosophila S2 Gal4-RORgamma UAS-luciferase reporter, 20 h; series mostly up to 53.6 µM; activity change, negative = inhibition: at the top concentration
# Outline: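 Compounds are pin-transferred onto Drosophila Schneider cells expressing a copper-inducible Gal4–ROR gamma transactivation domain fusion. After 1 hr, copper sulfate is added to 700 uM final; luciferase is read 20 hr later.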
# % is scaled to controls: 0 for no effect and ±100 for the full control effect; potency is read from the fitted curve at half-maximal effect.
SMILES,"activity change, negative = inhibition",Potency
Cc1ccc(-n2nc3c(=O)n(C(C)C(=O)NCc4ccc5c(c4)OCO5)nc(C)c3c2C)cc1 (stereo unspecified),26.2%,–
CCCn1c(NC(=O)C23CC4CC(CC(O)(C4)C2)C3)nc2ccccc21,–,0.708 µM (active)
CC1(C)CC(=O)c2ccc(O)cc2O1,29%,–
CN(c1ccc2nc3ccccc3c(=O)n2n1)C1CCCCC1,–,0.398 µM (active)
COc1ccc(C(=O)NC(C)CCc2ccccc2)c(OC)c1 (stereo unspecified),38.8%,–
Brc1cc(/C=N/n2cnnc2)oc1Br,37.3%,–
Cc1ccccc1C(=O)Nc1ccccc1NC(=O)c1ccccc1C,-10.9%,–
Cc1ccc(C(=O)NCCNC(=O)c2cnccn2)cc1,-10.2%,–
CCOc1ccc(NC(=O)CSc2nncn2C)cc1,6.27%,–
COc1ccc(-c2csc(NC(=O)CCCc3cccs3)n2)cc1,22.6%,–
S=C(Nc1ccc(Br)cc1Cl)N1CCC2(CC1)OCCO2,-25.8%,–
CCOc1ccc(N(CC)S(=O)(=O)c2cccc3nsnc23)cc1,-23.8%,–
COc1ccccc1NC(=O)C1=C(C)NC(=O)NC1c1ccc(C)s1 (stereo unspecified),11.4%,–
Cc1sc2ncn(CC(=O)NCCCC(=O)N(C)Cc3ccccc3)c(=O)c2c1C,33.8%,–
COc1ccc(NC(=O)CCCNC(=O)Cn2cnc3sc4c(c3c2=O)CCCC4)cc1OC,11.9%,–
NC(=O)c1oc2ccccc2c1NC(=O)Cc1ccccc1,-17.9% [at 1.91 µM],–

SMILES,"activity change, negative = inhibition",Potency
O=C(COc1ccc([N+](=O)[O-])cc1)Nc1ccc(N2CCCC2)cc1,-9.99%,–
CCOc1ccc(-c2n[nH]c(C)c2-c2ccccn2)c(O)c1,–,17.8 µM (active)
O=C(CCl)NNc1cccc(Cl)n1,30%,–
Cc1nc2ccccc2c(=O)n1Cc1ccc([N+](=O)[O-])cc1,-3.36%,–
O=C(NCc1ccccc1Cl)C1CCN(c2ncnc3c2nc2n3CCCCC2)CC1,-7.55%,–
Cn1c(=O)c2sccc2n(Cc2ccc(Br)cc2)c1=O,61.6%,–
CCOc1ccc(OCC(=O)Nc2c3c(nn2C(C)(C)C)CS(=O)(=O)C3)cc1,-13.8%,–
Cc1nn(C)cc1C(=O)NNC(=S)Nc1ccc(Cl)cc1,–,11.2 µM (active)
CC(C)c1ccc2oc(=O)cc(CN3CCN(Cc4ccccc4)CC3)c2c1,8.06%,–
O=C(NCCc1ccc(Cl)cc1)c1cccc(N2CCCC2=O)c1,41.2%,–
COc1ccc(NC(=S)N2CCC(NC(=O)c3cccc(F)c3)CC2)cc1,-21.7%,–
c1ccc(-c2cn3c(n2)CCc2ccc4cccnc4c2-3)cc1,–,3.55 µM (active)
Cc1ccc(S(=O)(=O)N(C)C)cc1NC(=O)COC(=O)C1COc2ccccc2O1 (stereo unspecified),1.8%,–
CCCCCC(=O)NC(=S)NNC(=O)c1ccc([N+](=O)[O-])cc1,–,14.1 µM (active)
CC(C)c1ccc2c([Si](C)(C)C)c3c(nc2c1)-c1cccc(=O)n1C3,1.99%,–
